Here are results for eight compounds from PubChem BioAssay.

In assay [1] the test system is Wnt5a (protein binding on small-molecule microarray). Description: small molecules binding Wnt5a protein – biophysical, small-molecule microarray, 635/667 nm fluorescence, primary screen (AID 1142).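 Note: fluorescence read at 667 nm with signal to noise per printed feature.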 The following applies: 635 nm fluorescence, higher = more signal.
Assay [2] can be described thus: ATP-based viability of Huh7 replicon cells – cell-based, CellTiter-Glo luminescence, basal, 48 h, cytotoxicity control for HCV replication inhibitor project, primary screen (AID 1143).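 Note: Huh7 hepatoma cells carrying a hepatitis C replication reporter with no stimulus; test concentration not given here.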 The following applies: higher = more signal, called active from +8 up or from −8 down.
Assay [3] in a line: Pseudomonas biofilm growth suppression – PAO1 strain, BacTiter-Glo luminescence, LB-PBS, primary screen (AID 1144). The following applies: P. aeruginosa PAO1 biofilm, 12 h, higher = more signal.
Assay [4] can be described thus: basal CRE-LacZ reporter activity in PC12 – cell-based, unstimulated, primary screen (AID 1145). The following applies: no forskolin, luminescence, 4.5 h, higher = more signal, called active from +8 up or from −8 down.
Assay [5] in a line: forskolin-driven CRE-LacZ activity in PC12 – cell-based, CRE-LacZ reporter, forskolin-stimulated, primary screen (AID 1146).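 Note: PC12 cells with 6xCRE LacZ reporter stimulated by forskolin 10 µM; beta-galactosidase reporter signal reflecting CREB driven transcription.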 The note with it: luminescence, 4.5 h, higher = more signal, called active from +8 up or from −8 down.
In assay [6] the target is Streptavidin (Streptomyces avidinii) (UniProt P22629). The assay is described as follows: compounds binding control protein streptavidin – biophysical, small-molecule microarray, 635/667 nm fluorescence, artefact control for SMM compound annotation, primary screen (AID 1147).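 Note: signal reflects streptavidin binding to arrayed compounds as a control protein.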 The following applies: higher = more signal.
Sequence of Streptavidin (Streptomyces avidinii) (P22629 whole entry, looked up): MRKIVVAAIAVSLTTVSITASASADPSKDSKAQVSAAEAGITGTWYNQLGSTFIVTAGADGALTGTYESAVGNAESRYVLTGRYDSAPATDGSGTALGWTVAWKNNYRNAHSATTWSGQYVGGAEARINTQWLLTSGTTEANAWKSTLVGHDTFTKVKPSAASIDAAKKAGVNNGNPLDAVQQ
Assay [7] is described as follows: probe aInhba binding on compound microarray – biochemical, small-molecule microarray, 635/667 nm fluorescence, primary screen (AID 1148).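 Note: score merges 667nm spot fluorescence with signal-to-noise for antibody binding to printed compounds.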 The note with it: higher = more signal.
The target of assay [8] is Torsin-1A (Homo sapiens) (UniProt O14656). The assay is described as follows: TOR1A wild-type binding on microarray – cell lysate, small-molecule microarray, lysate, 635/667 nm, primary screen (AID 1149). The following applies: COS7 hTOR1A-WT lysate, 635 nm fluorescence, higher = more signal.
Sequence of Torsin-1A (Homo sapiens) (O14656 whole entry, looked up): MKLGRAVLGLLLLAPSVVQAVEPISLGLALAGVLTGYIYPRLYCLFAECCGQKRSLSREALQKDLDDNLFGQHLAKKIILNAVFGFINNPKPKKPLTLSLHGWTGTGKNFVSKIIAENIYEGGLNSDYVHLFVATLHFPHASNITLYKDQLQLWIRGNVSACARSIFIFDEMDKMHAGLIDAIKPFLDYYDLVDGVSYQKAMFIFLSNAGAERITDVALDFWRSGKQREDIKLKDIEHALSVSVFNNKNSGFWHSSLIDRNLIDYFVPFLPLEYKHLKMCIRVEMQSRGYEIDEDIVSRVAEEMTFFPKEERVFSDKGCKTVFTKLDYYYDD
Assay [9] has the same target. The assay is described as follows: torsin A mutant lysate binding on microarrays – cell lysate, small-molecule microarray, COS7 lysate, 635/667 nm fluorescence, primary screen (AID 1150).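 Note: score pools 667 nm emission and signal to noise measuring lysate protein binding.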 The following applies: COS7 hTOR1A mutant lysate, 635 nm fluorescence, higher = more signal.
Assay [10] relates to Sonic hedgehog protein (Shh). The assay is described as follows: Sonic hedgehog microarray binding compounds – biochemical, small-molecule microarray, 635/667 nm fluorescence, primary screen (AID 1151).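 Note: Shh protein binding to compounds spotted on small-molecule microarray slides; score combines spot fluorescence intensity with signal-to-noise across triplicate slides.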 The following applies: 635 nm fluorescence, higher = more signal.
The nature of assay [11]: optical density shifts of acrAB sulA E. coli – strain DRC41, OD650, 48 h, E. coli filamentation inducer project, primary screen (AID 1152).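 Note: E. coli MC1000 strain DRC41 lacking acrAB efflux pump and sulA.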 The note with it: higher = more signal, called active from +8 up or from −8 down.
The nature of assay [12]: probe aLefty1 binding on compound microarray – biochemical, small-molecule microarray, 635/667 nm fluorescence, primary screen (AID 1153).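 Note: score merges spot fluorescence with signal-to-noise ratio from the scanned slide images.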 The following applies: higher = more signal.
The nature of assay [13]: plasmodial surface anion channel blockers, osmotic lysis – cell-based, P. falciparum Indochina, OD700, 1 h, primary screen (AID 1154). The following applies: P. falciparum Indochina infected RBC osmotic lysis, higher = more signal, called active from +8 up or from −8 down.
Assay [14] can be described thus: plasmodial surface anion channel blockers, osmotic lysis – cell-based, P. falciparum Indochina, OD700, 2 h, primary screen (AID 1155).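 Note: lysis reports solute entry through the parasite surface anion channel PSAC.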 The following applies: P. falciparum Indochina infected erythrocytes, higher = more signal, called active from +8 up or from −8 down.
A short description of assay [15]: changes in parasitized red cell lysis, either direction – P. falciparum Indochina, OD700, 3 h, PSAC antagonist project, primary screen (AID 1156). The note with it: P. falciparum-infected erythrocytes, osmotic lysis, higher = more signal, called active from +8 up or from −8 down.
Assay [16] is described as follows: plasmodial surface anion channel blockers, osmotic lysis – cell-based, P. falciparum Indochina, OD700, 18 h, primary screen (AID 1157). The following applies: P. falciparum Indochina infected erythrocytes, osmotic lysis OD700, 18 h; higher = more signal, called active from +8 up or from −8 down.
Assay [17] in a line: S6 kinase pathway phospho-S6 level changes – cell-based, A549, cytoblot, luminescence, serum-stimulated, primary screen (AID 1158).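 Note: serum-stimulated A549 lung adenocarcinoma cells; signal is phosphorylated S6 detected by cytoblot immunostaining with HRP secondary.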 The following applies: 5 h, higher = more signal.
The target of assay [18] is NADPH oxidase 2 (Homo sapiens) (UniProt P04839). Description: compounds shifting NOX2 Amplex Red fluorescence – cell-based, HEK293-NOX2, PMA-stimulated, NOX inhibitor project, primary screen (AID 1159). Note: test concentration not given here. The following applies: 45 min, higher = more signal, called active from +8 up or from −8 down.
Sequence of NADPH oxidase 2 (Homo sapiens) (P04839 whole entry, looked up): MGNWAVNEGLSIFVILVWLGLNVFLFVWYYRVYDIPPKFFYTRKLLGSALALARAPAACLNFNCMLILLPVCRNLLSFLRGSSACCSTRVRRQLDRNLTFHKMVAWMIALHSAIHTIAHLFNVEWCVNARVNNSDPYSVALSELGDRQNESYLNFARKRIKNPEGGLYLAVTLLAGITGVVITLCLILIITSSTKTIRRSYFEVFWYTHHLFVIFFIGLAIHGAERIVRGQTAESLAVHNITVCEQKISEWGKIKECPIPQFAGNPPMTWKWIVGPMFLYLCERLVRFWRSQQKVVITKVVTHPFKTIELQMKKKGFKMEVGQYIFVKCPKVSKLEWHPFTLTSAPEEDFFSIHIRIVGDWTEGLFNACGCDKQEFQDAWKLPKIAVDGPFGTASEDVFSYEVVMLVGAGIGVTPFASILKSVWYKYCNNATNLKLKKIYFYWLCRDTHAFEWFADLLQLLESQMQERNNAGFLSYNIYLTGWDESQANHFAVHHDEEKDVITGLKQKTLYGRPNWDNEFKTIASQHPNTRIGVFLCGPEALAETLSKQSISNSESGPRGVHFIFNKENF
For assay [19], the target named is NADPH oxidase 4 (Homo sapiens) (UniProt Q9NPH5). Description: compounds shifting NOX4 Amplex Red fluorescence – cell-based, HEK293-NOX4, tetracycline-induced, NOX inhibitor project, primary screen (AID 1160). The note with it: HEK293-NOX4, Amplex Red H2O2 fluorescence, 45 min; higher = more signal, called active from +8 up or from −8 down.
Sequence of NADPH oxidase 4 (Homo sapiens) (Q9NPH5 whole entry, looked up): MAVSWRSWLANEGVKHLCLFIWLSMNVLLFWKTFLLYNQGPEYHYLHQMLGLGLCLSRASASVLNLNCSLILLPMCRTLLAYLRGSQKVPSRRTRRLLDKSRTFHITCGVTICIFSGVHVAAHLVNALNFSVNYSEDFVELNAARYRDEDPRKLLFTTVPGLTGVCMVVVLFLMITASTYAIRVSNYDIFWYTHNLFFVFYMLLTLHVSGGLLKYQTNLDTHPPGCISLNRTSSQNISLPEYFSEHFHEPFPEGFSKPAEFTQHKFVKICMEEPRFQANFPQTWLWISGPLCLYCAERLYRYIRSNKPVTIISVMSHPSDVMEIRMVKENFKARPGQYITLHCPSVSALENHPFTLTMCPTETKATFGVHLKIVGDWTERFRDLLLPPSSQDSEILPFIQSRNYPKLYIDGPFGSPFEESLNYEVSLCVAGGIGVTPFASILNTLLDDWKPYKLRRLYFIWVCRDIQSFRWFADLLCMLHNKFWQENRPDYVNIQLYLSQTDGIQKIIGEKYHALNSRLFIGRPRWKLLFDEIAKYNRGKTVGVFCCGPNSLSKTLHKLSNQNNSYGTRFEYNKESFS
Assay [20] addresses NADPH oxidase 5 (Homo sapiens) (UniProt Q96PH1). The assay is described as follows: compounds shifting NOX5 Amplex Red fluorescence – cell-based, HEK293-NOX5, NOX inhibitor project, primary screen (AID 1161). The following applies: HEK293-NOX5, ionomycin, 45 min, higher = more signal.

Activity calls are given as the source filed them. Unless noted, the rule behind the calls is not given here.

Sequence of NADPH oxidase 5 (Homo sapiens) (Q96PH1 whole entry, looked up): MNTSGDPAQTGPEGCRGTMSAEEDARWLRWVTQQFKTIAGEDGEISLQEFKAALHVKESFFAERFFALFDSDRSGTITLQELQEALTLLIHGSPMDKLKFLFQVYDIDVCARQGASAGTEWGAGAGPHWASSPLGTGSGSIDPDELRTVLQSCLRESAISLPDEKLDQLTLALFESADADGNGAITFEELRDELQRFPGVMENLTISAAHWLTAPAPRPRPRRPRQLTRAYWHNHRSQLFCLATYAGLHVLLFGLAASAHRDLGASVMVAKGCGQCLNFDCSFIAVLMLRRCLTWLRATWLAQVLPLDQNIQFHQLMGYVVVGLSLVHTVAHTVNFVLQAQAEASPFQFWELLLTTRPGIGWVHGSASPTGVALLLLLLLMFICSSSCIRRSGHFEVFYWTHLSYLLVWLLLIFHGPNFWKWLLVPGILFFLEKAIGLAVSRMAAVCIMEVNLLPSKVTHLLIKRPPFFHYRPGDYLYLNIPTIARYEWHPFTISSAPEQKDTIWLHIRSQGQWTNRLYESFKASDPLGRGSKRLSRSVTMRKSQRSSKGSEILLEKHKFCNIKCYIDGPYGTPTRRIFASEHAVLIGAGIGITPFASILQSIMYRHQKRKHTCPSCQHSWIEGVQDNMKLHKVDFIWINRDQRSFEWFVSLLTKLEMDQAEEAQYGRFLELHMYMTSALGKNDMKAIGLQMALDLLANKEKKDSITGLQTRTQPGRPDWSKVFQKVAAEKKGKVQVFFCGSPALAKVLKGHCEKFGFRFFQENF

Take `CCOC(=O)NN=C1C[C@@H](O)[C@@H](O)[C@@H]2[C@@H]3C(=O)N(C(C)(C)C)C(=O)[C@@H]3CC[C@@H]12`: the composite z-score in assay [1] is -0.263; in assay [6] it was -0.784; in assay [7] it was -0.0849; in the assay with Torsin-1A (Homo sapiens) [8] it was 0.527; in the assay with Torsin-1A (Homo sapiens) [9] it was 0.541; in [10] it was -0.36. Moreover, the composite z-score in assay [12] was -0.0601. The z-score is 0.312 (inactive) in assay [2]; 0.125 (inactive) in assay [3]; -0.0246 (inactive) in [4]; 0.244 (inactive) in [5]; -0.0206 (inactive) in assay [11]; 0.209 (inactive) in assay [13]. In addition, the z-score in assay [14] is -0.0313 (inactive); in assay [15] it was -0.548 (inactive); in assay [16] it was 0.0353 (inactive); in [17], -0.12; in assay [18], 0.5 (inactive); in assay [19], 1.05 (inactive). In assay [20], the z-score was determined as 0.295.
In the case of `C[C@H]1CC[C@@H](C(=O)O)N[C@@H]1c1ccc(C#CCN(C)C)cc1`, the composite z-score was 0.163 in assay [1]; 0.85 in [6]; -0.273 in assay [7]; 0.363 with Torsin-1A (Homo sapiens) [8]; 0.323 in the assay with Torsin-1A (Homo sapiens) [9]; 0.427 in [10]. For the same compound, the composite z-score in [12] is -0.231. Moreover, the z-score was 0.141 (inactive) in [2]; -0.0379 (inactive) in assay [3]; 1.83 (inactive) in assay [4]; -1.12 (inactive) in assay [5]; 0.883 (inactive) in assay [11]; 0.167 (inactive) in [13]. Also, the z-score was -0.219 (inactive) in assay [14]; 0.274 (inactive) in assay [15]; -0.0947 (inactive) in assay [16]; 0.112 in assay [17]; 0.903 (inactive) in assay [18]; -0.00118 (inactive) in [19]. Also, the z-score in assay [20] is 0.0715.
As for `C[C@@H](c1ccccc1)N1C(=O)[C@H]2[C@H]3[C@H](O)[C@H](O)CC(=NOC[C@@H](O)COCc4ccco4)[C@@H]3CC[C@H]2C1=O`, the composite z-score in [1] was -0.253; in [6], -0.485; in assay [7], -0.176; in the assay with Torsin-1A (Homo sapiens) [8] it was -0.304; with Torsin-1A (Homo sapiens) [9], -0.294; in assay [10], -0.494. The compound further gave a composite z-score in assay [12] of -0.147. Moreover, the z-score in [2] is 0.333 (inactive); in assay [3], -0.0196 (inactive); in [4], -0.292 (inactive); in [5] it was 0.236 (inactive); in assay [11], -0.224 (inactive); in [13], 0.169 (inactive). For the same compound, the z-score in assay [14] is 0.32 (inactive); in [15] it was -0.478 (inactive); in assay [16] it was -0.138 (inactive); in assay [17], 0.403; in assay [18], 0.215 (inactive); in assay [19] it was -1.51 (inactive). The z-score in assay [20] was -0.681.
On to `COC(=O)CC=C[C@H](C)[C@H](CO)NS(=O)(=O)c1ccc(C)cc1`, for which the composite z-score in assay [1] is 0.378; in [6], 0.293; in assay [7], -0.122; with Torsin-1A (Homo sapiens) [8], 0.375; with Torsin-1A (Homo sapiens) [9] it was 0.0191; in assay [10], 0.82. For the same compound, in assay [12], the composite z-score is -0.221. Besides, the z-score in assay [2] is -1.27 (inactive); in assay [3], -0.0262 (inactive); in assay [4], -0.434 (inactive); in assay [5], -0.692 (inactive); in assay [11] it was -1.48 (inactive); in assay [13], 0.251 (inactive). The z-score in assay [14] is -0.085 (inactive); in assay [15] it was -0.206 (inactive); in assay [16], -0.119 (inactive); in [17], -0.497; in assay [18], 1.48 (inactive); in assay [19], 0.227 (inactive). Further, the z-score in [20] was -0.484.
As to `CCOC(=O)C[C@H]1[C@H](OC(=O)c2ccc(C(=O)c3ccccc3)cc2)[C@@H](NC(=O)c2ccc(-c3ccccc3)cc2)c2cc(OCCCO)ccc2N1C(=O)c1ccc2ccccc2n1`, the composite z-score in assay [1] is 0.599; in assay [6], 1.44; in [7], -0.102; in the assay with Torsin-1A (Homo sapiens) [8], 0.274; with Torsin-1A (Homo sapiens) [9], 0.408; in [10], 1.11. This compound gave a composite z-score in assay [12] of -0.118. Also, the z-score was -0.0434 (inactive) in [2]; -1.22 (inactive) in assay [3]; -0.738 (inactive) in assay [4]; -0.286 (inactive) in assay [5]; 2.25 (inactive) in [11]; 5.21 (inactive) in assay [13]. The z-score was 0.485 (inactive) in assay [14]; 0.464 (inactive) in assay [15]; 0.407 (inactive) in assay [16]; 0.756 in assay [17]; -1.46 (inactive) in [18]; 0.424 (inactive) in [19]. In addition, the z-score in assay [20] amounted to 0.216.
For `CC(C)NC(=O)[C@@H]1c2ccccc2C(=O)N(CC23CC4CC(CC(C4)C2)C3)[C@H]1c1ccc(CO)cc1`, the composite z-score was found to be 0.0678 in assay [1]; 0.969 in assay [6]; 0.0569 in [7]; 0.508 in the assay with Torsin-1A (Homo sapiens) [8]; 0.561 in the assay with Torsin-1A (Homo sapiens) [9]; 1.54 in assay [10]. The compound also showed a composite z-score in assay [12] of 0.433. The z-score in [2] is -4.06 (inactive); in assay [3], -2.1 (inactive); in assay [4], -0.0259 (inactive); in [5], -0.607 (inactive); in assay [11], 1.47 (inactive); in assay [13] it was 1.63 (inactive). In addition, the z-score in assay [14] is -0.315 (inactive); in assay [15], -0.143 (inactive); in assay [16], -0.853 (inactive); in [17] it was 1.31; in [18] it was 0.357 (inactive); in assay [19], 0.318 (inactive). For the same compound, in [20], the z-score is -1.82.
Consider `CC(C)(C)N1CC=CC23O[C@@H]4C=CCCOC(=O)C4[C@H]2C(=O)N(CCCCCO)[C@@H]3C1=O` (stereo not given in full), for which the composite z-score in assay [1] is 0.37; in assay [6] it was -0.102; in assay [7], 0.214; with Torsin-1A (Homo sapiens) [8], 1.11; with Torsin-1A (Homo sapiens) [9] it was 0.879; in assay [10] it was 0.992. The compound further yielded a composite z-score in assay [12] of 0.0919. Moreover, the z-score was -0.128 (inactive) in assay [2]; -0.174 (inactive) in assay [3]; 0.333 (inactive) in assay [4]; -0.329 (inactive) in assay [5]; 0.499 (inactive) in assay [11]; 1.03 (inactive) in assay [13]. For the same compound, the z-score in assay [14] was 0.396 (inactive); in assay [15], 1.98 (inactive); in [16] it was 0.159 (inactive); in [17], -0.186; in assay [18], 1.26 (inactive); in assay [19], 0.385 (inactive). Moreover, in assay [20], the z-score was 1.75.
As to `COCCCNC(=O)[C@]1(Cc2ccccc2)N=C(c2ccc(OCCCO)cc2)O[C@@H]1c1ccccc1`, the composite z-score in assay [1] was 0.424; in [6], 0.661; in assay [7], 0.142; with Torsin-1A (Homo sapiens) [8] it was 0.445; with Torsin-1A (Homo sapiens) [9] it was 0.992; in assay [10] it was -0.521. For the same compound, the composite z-score in [12] worked out at 0.301. For the same compound, the z-score in assay [2] is -2.94 (inactive); in assay [3], -0.0581 (inactive); in [4], 0.423 (inactive); in assay [5], -1.36 (inactive); in assay [11] it was -1.43 (inactive); in assay [13], 26.9 (active). The z-score is 18.6 (active) in assay [14]; 0.972 (inactive) in assay [15]; 2.34 (inactive) in [16]; -0.612 in [17]; -1.04 (inactive) in assay [18]; 0.654 (inactive) in [19]. The z-score in assay [20] was found to be 1.1.
